The values that follow come from the emibetuzumab library of Makowski et al. (2022).

The labels stand for the following.
B1: VH:VL chains; a variant is named by its letters at X, in order (parent)
chain 1: QVQLVQSGAEVKKPGASVKVSCKASGYTFTDYXMHWVRQAPGQGLEWMGXVNPNXXXTTYNQKFEGRVTMTTDTSTSTAYMELRSLRSDDTAVYYCARXNXLDXWGQGTTVTVSS
chain 2: DIQMTQSPSSLSASVGDRVTITCSVSSSVSSIYLHWYQQKPGKAPKLLIYSTSNLASGVPSRFSGSGSGTDFTLTISSLQPEDFATYYCQVYSGYPLTFGGGTKVEIK

The other results are listed elsewhere or left out. No count for the full screen is at hand.

Variants of B1 are the subject of this assay. Put plainly: yeast display scFab, FACS + sequencing. The following applies: with MET. The method in brief:
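Round-3 sorted and input populations from a heavy-chain CDR mutant scFab yeast library were deep sequenced in two replicates. Sorting used FACS on cells labelled for 3 h at room temperature with 1 nM HGFR-Fc and anti-Myc in PBSB with 1% milk, keeping the top 50% antigen-positive cells. Any sequence seen in both antigen-positive samples was called a binder, while one seen only in the input was called a non-binder.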
As to AARADDWV, the antigen binding call is “no binding”.
In the case of FTEEGDGA it was “no binding”.
The result for DAGEAFSF reads “no binding”; that for AGGGNDGV, “no binding”; that for FRGRGSAF, “binds”.
The result for FRGRSSAF reads “binds”.
Turning to YEERSDAF, the antigen binding call is “no binding”.
In the case of SAEGDAAD it was “no binding”; in that of SRARGAAA, “binds”; in that of SRGRGFAA, “no binding”.
In the case of DAARGAAA it was “no binding”; in that of ARAASAGA, “no binding”.
The result for SGEGGAGA reads “no binding”; that for SRARGAGA, “binds”; that for SEEGTDWD, “no binding”.
VATGDDVD: the antigen binding call was “no binding”.
FKTKNYAD: the antigen binding call is on record as “no binding”.
The result for DKEGGDVV reads “no binding”; that for FRGRDYGA, “no binding”; that for FRGESSGA, “binds”.
In the case of FRGESAAA it was “binds”; in that of FTGTGSGA, “no binding”; in that of FRGESAGA, “binds”.
Regarding YAAGSDVY, the antigen binding call is “no binding”.
The result for DGGKNDGD reads “no binding”.
For DGTGGAGA, the antigen binding call is reported as “no binding”.
Regarding DTGGDAGV, the antigen binding call is recorded as “no binding”.
DATGGDVV: the antigen binding call is “no binding”.
For the variant FTEEGDGV, the antigen binding call is reported as “no binding”.
For YAEESSGV, the antigen binding call was “no binding”.
YRAGSSGV: the antigen binding call is recorded as “binds”.
In the case of YRAKSSGV it was “binds”.
In the case of YRAESSGV it was “binds”; in that of VAGAGDVV, “no binding”; in that of FARKSFGS, “no binding”.
The result for YRRRGSVA reads “binds”; that for YRRRGSSA, “binds”.
Regarding YAKRGSWA, the antigen binding call was “no binding”.
In the case of YRKRGSSA it was “binds”.
In the case of DEGGTSLD it was “no binding”; in that of YKAKGAGD, “binds”.
In the case of YKAEDVGD it was “no binding”; in that of YKGKGDAD, “no binding”.
In the case of VEAGDAGD, the antigen binding call is given as “no binding”.
The result for YKAKGAAD reads “binds”; that for VTAGDAGD, “no binding”; that for YKARGAAD, “binds”.
In the case of YKAGDAGD it was “binds”; in that of FAEGDDVV, “no binding”; in that of ARAAGDWV, “no binding”.
In the case of ARAKTSWV it was “no binding”; in that of AEERDSVV, “no binding”.
Consider FRGRGSLV, for which the antigen binding call was “binds”.
The result for FRKAAVAV reads “no binding”; that for FRKRGSAV, “binds”.
The result for ARARGSWV reads “binds”; that for ARAGGSVV, “binds”; that for FTTGGSAV chain 1 M48I, “no binding”.
In the case of AEAGDAVV it was “no binding”.
Consider SEARSYLV, for which the antigen binding call was “no binding”.
In the case of SEARSDVD it was “no binding”; in that of FTKAASWV, “no binding”.
In the case of FRGRGSVV, the antigen binding call is “binds”.
In the case of FRARGSWV it was “binds”; in that of FRGRGSAV, “binds”; in that of FRGRGSWV, “binds”.
With FRGRDVAV, the antigen binding call is given as “no binding”.
In the case of DAGTGAGD it was “no binding”; in that of SETTDDAV, “no binding”; in that of SEARSSLV, “no binding”.
In the case of YRRGSSSA it was “binds”; in that of DRREDSSA, “no binding”; in that of YAEESSSA, “no binding”.
The result for FARGGYVA reads “no binding”; that for YRRGDSSA, “binds”; that for DRRGDSSA, “no binding”.
As for FRRGGASA, the antigen binding call was “binds”.
In the case of YRRKGSSA it was “binds”; in that of VAAKSAAA chain 1 R38K, “no binding”.
For the variant ATGGDDWF, the antigen binding call is given as “no binding”.
The result for VEGGGDWS reads “no binding”; that for SEARNAGD, “no binding”; that for VKGRADWA, “no binding”.
The result for VTGGSDVY reads “no binding”; that for FATEGASA, “binds”.
In the case of FEETDASA it was “no binding”; in that of FRGRDFSA, “no binding”.
In the case of YRRGGASA, the antigen binding call is “binds”.
The result for FAEGDDSA reads “no binding”.
On to FAGGGDGA, for which the antigen binding call was “no binding”.
In the case of FRGKDASA it was “binds”.
In the case of YRRGGSSA it was “binds”.
In the case of DARGGSSA it was “no binding”.
For the variant STGGDDVY, the antigen binding call is given as “no binding”.
With VAGTGDWD, the antigen binding call was “no binding”.
The result for DTGKDAGD reads “no binding”; that for SETGGDVA, “no binding”.
In the case of SEARSAVS it was “no binding”.
In the case of SEEASSSA it was “no binding”; in that of YRRRDSSA, “binds”.
As for DRGRDSSA, the antigen binding call was “no binding”.
On to YTGTSSSA, for which the antigen binding call is listed as “no binding”.
Regarding YRRGGSVA, the antigen binding call is reported as “binds”.
For the variant VTGGDDVY, the antigen binding call was “no binding”.
The result for YTGGDDVV reads “no binding”; that for FKGEGSSA, “no binding”; that for FRGRGSSA, “binds”.
YEGGGSSA: the antigen binding call is “no binding”.
Regarding FRGGGSSA, the antigen binding call is listed as “binds”.
In the case of DTGRADWA it was “no binding”; in that of DTREGDVD, “no binding”; in that of DGRGDALS, “no binding”.
The result for YKRGDSSS reads “binds”.
YKRGDDSS: the antigen binding call is reported as “no binding”.
In the case of YKRGDASS it was “binds”; in that of VGTKGDAA, “no binding”; in that of DEGGGSSA, “no binding”.
With FRGGGSWA, the antigen binding call is on record as “binds”.
For the variant FRTGGAVA, the antigen binding call is given as “binds”.
In the case of FRGTGSWA, the antigen binding call was “no binding”.
The result for DATGGAVA reads “no binding”; that for FRGRDDWA, “no binding”; that for FRGGGSAA, “binds”.
In the case of FRGGGAVA it was “binds”.
The result for STGTSDVF reads “no binding”.
As to DAKEGDGV, the antigen binding call is reported as “no binding”.
Consider FRTRDSSS, for which the antigen binding call is listed as “binds”.
In the case of FAEGASSS it was “no binding”; in that of DRGGSSAA, “no binding”; in that of FRGGSSAA, “binds”.
The result for FRTRDSAA reads “binds”.
The result for AARADSLS reads “no binding”; that for FRGRAAVD, “binds”.
For FRGRDSSF, the antigen binding call was “binds”.
In the case of FRGRDAVF it was “binds”; in that of FRGRDYGD, “no binding”.
The result for FRGRDAVD reads “binds”.
In the case of FRGRDFAD it was “no binding”.
As to FRGRDDVF, the antigen binding call is on record as “no binding”.
In the case of DRGRDDVF it was “no binding”.
In the case of FRGRDYGF it was “no binding”.
